# Source: PubChem
# Cav32 inh – blocks human Cav3.2 T-type calcium channel; O95180; Cav3.2-expressing cells, Fluo-4 calcium fluorescence FDSS; stronger effect = lower value; B-score at 10 µM; actives 4% (n = 100,000); AID 449739;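 active means single-dose well whose peak fluorescence ratio is a statistical outlier from its plate by either plate-standardised score or position-corrected B-score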
# M1 agonist – M1 muscarinic receptor agonism. AID 626. CHO-M1 cells, Fluo-4 calcium fluorescence, agonist mode; stronger effect = higher value. actives 3% (n = 64,000). B-score at 10 µM;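 active means fluorescence rise, raw or as B-score row- and column-corrected plate score, outside the 99.7% band of its plate's samples, either direction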
# M1 antag – M1 muscarinic receptor (rat) antagonism. P08482. CHO-M1 cells, Fluo-4 calcium, ACh EC80 antagonist mode; stronger effect = lower value. B-score at 10 µM. actives 3.4% (n = 64,000). AID 628;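 active means calcium fluorescence response, raw or row-and-column corrected B-score, differing from the plate sample mean either way at a set confidence level, mostly lower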
# PLAP activator – activates human placental alkaline phosphatase; purified PLAP enzyme, luminescent substrate read-out; stronger effect = higher value; P05187; actives 1.2% (n = 96,000); activation fold at 20 µM; in the data active means activation fold above about 2
# Target sequence (P05187 whole entry, looked up): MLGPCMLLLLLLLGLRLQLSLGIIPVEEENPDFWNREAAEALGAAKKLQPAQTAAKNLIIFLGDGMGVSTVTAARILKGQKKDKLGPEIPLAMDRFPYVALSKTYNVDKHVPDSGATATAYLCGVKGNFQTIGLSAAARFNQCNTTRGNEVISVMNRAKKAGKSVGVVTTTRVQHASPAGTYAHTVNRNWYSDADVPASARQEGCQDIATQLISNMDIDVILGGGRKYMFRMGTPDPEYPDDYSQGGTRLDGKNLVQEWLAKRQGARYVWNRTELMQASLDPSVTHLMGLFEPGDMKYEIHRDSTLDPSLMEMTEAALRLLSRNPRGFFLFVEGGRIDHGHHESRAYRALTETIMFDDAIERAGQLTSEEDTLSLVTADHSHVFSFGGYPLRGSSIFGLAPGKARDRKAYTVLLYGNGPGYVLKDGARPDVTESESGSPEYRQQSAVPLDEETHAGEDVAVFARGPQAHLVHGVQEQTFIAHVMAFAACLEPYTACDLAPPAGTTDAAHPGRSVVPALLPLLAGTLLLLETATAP
# M1 agonist conf – confirmation of rat M1 muscarinic receptor agonists. actives 19% (n = 1,700). CHO-M1 cells, Fluo-4 calcium fluorescence, agonist mode; actives lie on both sides. shares compounds with M1 agonist. fluorescence change (max-min) at 10 µM;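 active means fluorescence change differs from the solvent-only DMSO control mean at a set confidence level in both duplicate runs; inconclusive means differs from solvent-only control mean in just one of two runs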;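 further: an EC20 dose of acetylcholine follows compound addition during the same imaging run; raw fluorescence intensity difference in instrument units with no normalization to controls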
# M4 ag counter – counter-screen for M1 agonists: activity at rat M4 receptor | fluorescence change (max-min) at 10 µM | actives 9% (n = 1,700) | AID 1741 | shares compounds with M1 agonist | CHO M4/Gqi5 cells, Fluo-4 calcium fluorescence, agonist mode; actives lie on both sides;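 active means fluorescence change differing from the plate's solvent-only control wells at 99.7% confidence in both duplicates, whether higher or lower; inconclusive means differs from solvent controls in only one of two duplicates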
# The depositor's hits bear a star; u = inconclusive; x = not tested or not shown. Compounds with a hit are over-represented: about 7.6% of the library has one in this group of screens.
SMILES,Cav32 inh,M1 agonist,M1 antag,PLAP activator,M1 agonist conf,M4 ag counter
Cc1ccc2nc(-c3ccccn3)cc(C(=O)NC3CCN(C)CC3)c2c1,-0.073,-2.3*,-0.18,1.7,-20,-46
CCCCOc1ccc(-c2nnn(C(C)C(=O)OCC)n2)cc1 (stereo not drawn),-0.93,0.0073,-0.056,1.5,x,x
COc1ccc(CC(=O)Nc2cccc(C(=O)O)c2C)cc1,0.11,0.44,0.22,1,x,x
CCn1c(SCC(=O)N2CCCc3ccccc32)nc2cccnc21,0.39,-1.3,-0.26,0.9,x,x
CCC(=O)Nc1nn(C)c2nc3c(C)cccc3cc12,-3.1,0.64,1.1,x,x,x
Cc1ccc(S(=O)(=O)NC(=O)NCc2ccccn2)cc1,0.49,-0.55,-0.07,1,x,x
CCCNS(=O)(=O)c1ccc(CCC(=O)N2CCCCC2)cc1,-0.2,4.8*,1.1,1.1,u,-49
COc1ccc(CNC(=O)c2csc(Cc3ccc(Cl)cc3)n2)cc1,x,x,x,1.2,x,x
Cc1ccc(C)c(N2CCN(C(=O)CN(C)S(=O)(=O)c3ccc4c(c3)CCC(=O)N4)CC2)c1,x,2.3*,1.6,1.6,u,-48
N#Cc1nc(COc2ccc(F)cc2)oc1N1CCCC1,-2.3,0.16,-0.0011,1,x,x
Cc1ccc(C2(c3ccc(C)cc3)CC2C(=O)Nc2ccc([N+](=O)[O-])cc2O)cc1 (stereo not drawn),-1.9,x,x,1.1,x,x
Cc1ccccc1Cn1ccc(NC(=O)c2cnn3c(C(F)(F)F)cc(-c4ccco4)nc23)n1,-3.2,9.2*,-2.7*,0.9,u,u
CCOC(=O)Cc1cnc(NC(=O)c2ccccc2)s1,1.3,3.2*,-0.45,1,-17,u
COc1cc(-c2nc3cnccn3c2Nc2ccc3c(c2)OCCO3)ccc1O,-0.55,3.5*,0.26,1.1,-4.2,u
COCCCn1c(C(C)C)nc2oc3cc(OC)ccc3c(=O)c2c1=O,0.62,13*,1.8,1.2,-10,-23
COc1ccccc1NC(=S)NCCc1ccccc1,0.56,x,x,0.9,x,x
c1ccc(CSc2nnnn2-c2ccc3c(c2)OCCO3)nc1,1.5,6.7*,0.22,0.9,-9.7,-24
Cn1c(=O)c2nc(NCc3ccccc3)cnc2n(C)c1=O,x,10*,1.3,1,203*,166*
COc1ccc(CC(C(=O)Nc2cc(C)ccc2C)/C(N)=N/O)cc1 (stereo not drawn),x,2.4*,-0.4,1.2,u,-49
CC1(C)Cc2nc3oc4c(N(CCO)Cc5ccccc5)ncnc4c3cc2CO1,1.6,8.1*,-0.47,1.4,-12,-20
CCCn1nc(-c2ccccc2)c2nc3ccccc3nc21,-2.2,475*,0.5,0.9,492*,1201*
O=C(NCC(=O)N(c1ccccc1)C(C(=O)NC1CCCCC1)c1ccncc1)c1ccco1 (stereo not drawn),0.83,2.5*,-0.025,1.1,-11,u
COc1ccc2[nH]c(=O)c(CN(Cc3cccnc3)C(=O)Nc3ccccc3)cc2c1,-2.2,3.5*,-1,1,-28*,u
CCOC(=O)C1CCCN(C(=O)c2cc3nc(-c4cccc(OC)c4)cc(C(F)(F)F)n3n2)C1 (stereo not drawn),-2.6,3.7*,-1.5,1.2,-15,-28
CCOc1ccc(S(=O)(=O)N2CCN(c3ccccc3OC)CC2)c2cccnc12,0.041,5.2*,-0.52,1.4,-16,-49
SMILES,Cav32 inh,M1 agonist,M1 antag,PLAP activator,M1 agonist conf,M4 ag counter
CCN(CC)c1ccc2cc(-c3nc4ccccc4n3C)c(=O)oc2c1,-1.4,65*,0.056,1.7,280*,400*
CCOC(=O)C1=C(CSc2nc(C)cc(C)c2C#N)OC(N)=C(C#N)C1c1cccs1 (stereo not drawn),0.18,-0.8,0.26,1.1,x,x
COc1ccccc1NC(=O)COC(=O)c1ccc(S(=O)(=O)NCc2ccco2)cc1,-0.18,-0.89,-0.7,1.1,x,x
O=c1c(O)c(-c2cccs2)oc2ccccc12,-3.8*,140*,-1.6*,1.1,696*,622*
CC(=O)N1CCN(C2=Nc3cccc4cccc2c34)CC1,-0.42,9.5*,-0.69,0.9,101*,92*
COc1ccc(N2CCN(C(=O)C3CCCN(S(=O)(=O)c4cccc5cccnc45)C3)CC2)cc1 (stereo not drawn),0.25,2.3,-0.49,1.5,x,x
Cc1cccc(NC(=S)NC(=O)CCc2ccccc2)c1C,-0.22,x,x,1.2,x,x
N#CCCN1CCN(S(=O)(=O)c2ccc(S(=O)(=O)NC3CCCC3)cc2)CC1,0.5,1.2,-0.39,1,x,x
O=C(Nc1ccc(Cl)cc1C(=O)N1CCOCC1)c1ccco1,0.24,-1.2,0.013,1.1,x,x
CCN1CCCC1CN=Cc1c(O)n(-c2ccccc2)c(=O)c2ccccc12 (stereo not drawn),-0.75,5.7*,0.19,1.2,5.3,-72
O=C(COn1nnc2ccc(Cl)cc21)NCc1ccccc1,x,-0.013,-0.03,0.9,x,x
Clc1cc(NCc2cccs2)ccc1N1CCOCC1,-1.3,1.2,-1.3,1,x,x
COc1ccc(Cc2nc(C(=O)Nc3ccc(Cl)cc3)cs2)cc1,0.26,x,x,0.8,x,x
Cc1nn(-c2ccccc2)c(Cl)c1C(=O)N1CCN(c2ncnc3c2cnn3-c2ccccc2)CC1,-3.5,2.5*,-3.4*,1.1,-27*,-57
c1ccc(CCCNc2ncnc3nc[nH]c23)cc1,0.19,1.7,-0.45,1.9,x,x
CC(=O)NC(CCS(C)(=O)=O)C(=O)Nc1ccc(Cl)c(Cl)c1 (stereo not drawn),-0.67,2.9*,-1.6,1.1,-8.3,-47
O=C1N[C@@H](Cc2cn(S(=O)(=O)c3c(F)c(F)c(F)c(F)c3F)c3ccccc23)C(=O)N[C@H]1Cc1ccccc1,0.39,x,x,x,x,x
CC(C)N1C(=O)CCC1C(=O)NCCc1ccccc1 (stereo not drawn),-0.99,0.054,-0.001,1,x,x
CCn1nc(-c2ccccc2)c2nc3ccccc3nc21,x,24*,-0.93,1.4,24,11
Cn1c2c(c(=O)n(C)c1=O)C1(C(=O)Nc3ccccc31)C(C#N)=C(N)O2 (stereo not drawn),-0.45,x,x,1,x,x
O=C(CS(=O)(=O)Cc1ccccc1)Nc1nc2c(s1)CCCC2,-1.1,-1.5,0.33,1.2,x,x
CN1CCC2(CC1)C1CN(C)CC=C1C(C#N)=C(N)C2(C#N)C#N (stereo not drawn),x,34*,0.41,1.1,215*,160*
Cc1ccc(S(=O)(=O)N2CCC(C(=O)NNS(=O)(=O)c3ccc(Cl)cc3)CC2)cc1,-1.9,x,x,1.3,x,x
CC(=O)N1C(=O)C(=C2C=C(C)OC(C)=C2)c2ccccc21,-3.9,28*,-0.84,0.8,u,52
O=C(Nc1ccccc1)N1CC=C(c2ccc(F)cc2)CC1,-4.6*,5.4*,-3.2*,0.8,u,u
C=CCOC(=O)C1=C(C)Nc2nnnn2C1c1cccs1 (stereo not drawn),-0.023,x,x,1,x,x
O=C(Cc1cccs1)Nc1cccc(C(=O)Nc2ccco2)c1,0.18,5.5*,-0.43,0.6,-4.1,u
COc1ccc(OC)c(-c2nc(C(N)=O)c3[nH]c(=O)n(-c4ccc(F)cc4)c3n2)c1,x,0.51,-1.2,1.5,x,x
COc1ccc(OCCNS(=O)(=O)c2ccc3oc4ccccc4c3c2)cc1,-0.4,x,x,1.1,x,x
COc1ccc(C2C(C(C)=O)=C(C)N=c3s/c(=C\c4cc(C)n(C)c4C)c(=O)n32)c(OC)c1 (stereo not drawn),-5*,144*,-0.086,1.1,458*,u
